Screening data deposited in PubChem BioAssay by National Center for Advancing Translational Sciences (NCATS).
This is a sample that favours compounds with a hit; in the whole collection about 3.3% have one here.
RE007 growth inh – less growth of the S. pombe RE007 Vpr strain; 0.21% of 360,000 active; S. pombe RE007 Vpr strain, BacTiter-Glo ATP luminescence, 24 h; AID 651644; Potency, µM (series often up to 92.2 µM), without a hit: top-dose activity change, negative = less growth, most hits filed as inhibitors; active means well fitted falling curve with a large enough effect; inconclusive means small, poorly fitted or top-dose-only effect; inactive means no such curve, though single readings can be large or run the other way; further: on the % scale 0 is the no-effect control and ±100 the full control effect; nearly all actives have a fitted effect of over 50% in size
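Fission yeast strain RE007, carrying one chromosomally integrated HIV-1 vpr copy, was seeded at OD 0.01 in PMG+AL medium with 23 nL pinned compound. After 24 h at 30 °C and 99% humidity, viability was read by BacTiter-Glo luminescence.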
SARS PLP yeast – SARS-CoV PLP inhibition in yeast; 0.19% of 330,000 active; S. cerevisiae expressing SARS-CoV PLpro, growth rescue; Potency, µM (top dose mostly 32.9 µM), for the others: at the top dose activity, positive = growth rescue, usual class: activators; calls by dose curve; further: 0% is about no effect; nearly all actives have a fitted effect of over 55% in size
AmpC inh no detg – blocks E. coli AmpC beta-lactamase in detergent-free assay; Potency, µM (titrated, usually from 57.1 µM), for the others: at the top dose activity change, negative = inhibition, actives largely listed as inhibitors; P00811; 0.52% of 330,000 active; AmpC nitrocefin hydrolysis, absorbance 480 nm, 0.0001% Triton;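 further: plate controls were no compound for no effect and no enzyme for full effect; nearly all actives have a fitted effect of over 20% in size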
Target sequence (P00811 whole entry, looked up): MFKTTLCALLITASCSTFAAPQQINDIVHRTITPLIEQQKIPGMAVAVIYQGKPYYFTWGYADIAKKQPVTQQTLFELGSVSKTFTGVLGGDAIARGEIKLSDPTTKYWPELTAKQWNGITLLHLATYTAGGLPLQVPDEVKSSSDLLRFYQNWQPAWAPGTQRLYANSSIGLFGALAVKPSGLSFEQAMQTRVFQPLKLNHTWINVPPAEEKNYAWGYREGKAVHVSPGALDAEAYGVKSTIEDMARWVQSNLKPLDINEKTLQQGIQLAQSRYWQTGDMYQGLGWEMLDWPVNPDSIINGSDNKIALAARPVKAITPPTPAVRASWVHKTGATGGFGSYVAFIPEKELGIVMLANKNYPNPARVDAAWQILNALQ
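AmpC (5.3 nM in the dispensed reagent) in 20 mM phosphate pH 7.0 with 0.01% (detergent screen) or 0.0001% Triton X-100 was preincubated with compounds for 15 min at room temperature. Nitrocefin was then added from an 800 uM solution, and hydrolysis was followed at 480 nm.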
Tb PYK inh – blocks Trypanosoma brucei pyruvate kinase. Potency, µM (doses to about 76.8 µM), inactives show at the top dose activity, negative = inhibition, usual class: inhibitors. 0.12% of 410,000 active. TbPYK enzyme, Kinase-Glo Plus ATP luminescence, 45 min. Q57TT1; further: on the % scale 0 is the no-effect control and ±100 the full control effect; nearly all actives have a fitted effect of over 50% in size
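Quantitative HTS: titrated library compounds versus trypanosomal pyruvate kinase in TEA buffer (pH 7.2) containing KCl, MgCl2, BSA and Tween-20. Reactions were initiated with ADP, 130 uM final. Kinase-Glo Plus luminescence was read after 45 min at RT.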
Sm TGR block – inhibitors of Schistosoma mansoni thioredoxin glutathione reductase | Q962Y6 | purified TGR, DTNB reduction, TNB absorbance 405 nm | Potency, µM (highest dose often 114 µM), inactives show at the highest dose activity change, negative = inhibition, actives largely listed as inhibitors | 3% of 360,000 active | AID 485364; further: on the % scale 0 is the no-effect control and ±100 the full control effect; nearly all actives have a fitted effect of over 60% in size
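TGR 20 nM + NADPH 100 uM (dispensed conc.), cpd preinc 15 min RT; start with NADPH (500 uM addition) then DTNB (15 mM addition). Kinetic TNB absorbance, 405 nm filter. Four-parameter Hill fit across titration.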
AmpC detergent – AmpC beta-lactamase inhibition with detergent present | AmpC hydrolysis of nitrocefin, absorbance 480 nm, 0.01% Triton | AID 485294 | 0.041% of 370,000 active | Potency, µM (highest dose often 114 µM), for inactives: top-dose activity change, negative = inhibition, actives largely listed as inhibitors;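 further: 0% = no-compound wells and -100% = no-enzyme wells; nearly all actives have a fitted effect of over 25% in size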
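AmpC (5.3 nM in the dispensed reagent) in 20 mM phosphate pH 7.0 with 0.01% (detergent screen) or 0.0001% Triton X-100 was preincubated with compounds for 15 min at room temperature. Nitrocefin was then added from an 800 uM solution, and hydrolysis was followed at 480 nm.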
Starred values were filed as active, the others as inactive; u = inconclusive; x = no result shown; [ ] = another dose, or the depositor's remark. Unless noted, the call rests on the fitted dose curve; in most records, active means well fitted curve in the direction sought with a large enough effect; inconclusive means small, poorly fitted or top-dose-only effect, or another doubt; inactive means no such curve, though single readings can be large; an effect the other way counts as inactive or inconclusive. Potency means the concentration at half of the fitted maximal effect.

SMILES | RE007 growth inh | SARS PLP yeast | AmpC inh no detg | Tb PYK inh | Sm TGR block | AmpC detergent
FC(F)(F)c1cccc(NC(=S)NC2CCCC2)c1 | -1% | -45% | -32% | -3% | -19% | 4%
O=C(COC(=O)c1cc([N+](=O)[O-])ccc1NCCO)Nc1cccc(S(=O)(=O)N2CCCC2)c1 | -10% | 3% | 32µM* | -2% | -6% | u
Cc1ccc(N/N=C(\C#N)C(N)=S)c(C)c1 | 4% | -137% | 3.5µM* | u | u | 1%
COc1ccccc1C(=O)NCC(=O)N/N=C/c1cc(Br)ccc1OCc1ccccc1 | 3% | 17% | 25µM* | -2% | -2% | 2%
CC(NC(=O)c1ccc(CS(=O)(=O)c2cccc(C(F)(F)F)c2)o1)c1ccc2c(c1)OCCO2 (stereo not given) | 4% | 3% | 18% | -1% | 7% | u
CC1(C)CCc2cc(-c3ccnc(=S)[nH]3)ccc2O1 | 21% | 0% | -35% | -11% | 2% | 0%
CCn1ncc(Cl)c1C(=O)NC(=S)Nc1ccccc1Br | -11% | 2% | -33% | 1% | 28µM* | -1%
O=C(CN1C(=O)C2C3C=CC(C3)C2C1=O)NCCN1CCCc2ccccc21 (stereo not given) | -19% | 3% | 11% | 2% | 50µM* | u
Fc1ccccc1CNCc1ccc2c(c1)OCO2 | -7% | -1% | -19% | 2% | -2% | -12%
COC(=O)c1sccc1NC(=O)Nc1ccc(C)c(C)c1 | u | -15% | -59% | u | -6% | -2%
O=C(CN1C(=O)NC2(CCCC2)C1=O)Nc1cc(C(F)(F)F)ccc1N1CCCCC1 | 1% | -4% | 35µM* | 5% | -9% | u
COc1cccc(C(=O)Nc2ccccc2OCc2cc(=O)n3cc(C)ccc3n2)c1 | x | x | x | 0% | -3% | 3%
Cc1ccc(NC(=O)Cn2nc(-c3ccncc3)ccc2=O)cc1Cl | x | x | x | 1% | u | -9%
N#Cc1c(SCC(=O)Nc2nc3ccc(Br)cc3s2)sc2c(O)cc(=O)[nH]c12 | -10% | -5% | 25µM* | -13% | -25% | 3%
CCN1C(=O)/C(=C/c2ccc(C)o2)N(C)C1=S | u | -74% | -22% | u | 28µM* | u
O=C(NCc1cccs1)c1ccc2c(=O)n3nc(Nc4ccccc4)sc3nc2c1 | x | x | x | 3% | -1% | 6%
COC(=O)CN1C(C(=O)c2ccccc2)=C(OC(=O)c2ccc(C)cc2)c2ccccc2S1(=O)=O | x | x | x | -2% | -7% | 1%
CCC(=O)O[C@@](Cc1ccccc1)(c1ccccc1)[C@H](C)CN(C)C | x | x | x | -2%[157 µM] | x | x
COc1ccc(-c2[nH]ncc2C(=O)NCc2ccc(F)cc2)cc1 | x | x | x | -2% | 3% | 0%
CSc1nc(N(C)CCO)c2sc3nc(-c4ccco4)c4c(c3c2n1)CCC4 | -3% | 1% | 69% | -10% | 1.4µM* | -9%
Cc1ccc(CNS(=O)(=O)c2ccc(CN3C(=O)c4cccnc4C3=O)cc2)o1 | 7% | 3% | -10% | 0% | 20µM* | 1%
Cc1ccc(S(=O)(=O)/C(C#N)=C/c2c[nH]c3ccccc23)cc1 | 13% | -1% | 18µM* | 1% | 9% | -4%
O=C(N/N=C/c1c(O)n(-c2cccc3ccccc23)c(=O)[nH]c1=O)c1ccncc1 | -14% | 2% | -35% | 0% | 14µM* | 3%
CCc1ccc(-n2c(=O)c3c4c(sc3n(Cc3ccccc3C#N)c2=O)CCCC4)cc1 | x | x | x | 3% | -2% | 15%
COc1ccc(CN2CC[C@H]3C=CCc4cccc(c43)C2)cc1 | -11% | -5% | -14% | 4% | 28µM* | 2%
SMILES | RE007 growth inh | SARS PLP yeast | AmpC inh no detg | Tb PYK inh | Sm TGR block | AmpC detergent
CCN(CC)c1ccc(/C=N/NC(=S)NCc2ccccc2)c(O)c1 | 9% | 10µM* | u | -3% | 2% | -10%
COc1cc2c(cc1OC)CN(C(=O)c1ccc([N+](=O)[O-])o1)CC2 | -7% | -4% | 4% | -18% | 28µM* | -1%
COC(=O)CCCC1=CC2=CC(=O)C(C)(OC(=O)C3CCCC3)C(=O)C2=CO1 (stereo not given) | 1% | -3% | 46% | -13% | 0% | -9%
CCc1cc(C(=O)NCC(c2ccc(OC)cc2)N2CCOCC2)sc1C (stereo not given) | 6% | 1% | 40% | 2% | -5% | -15%
CCc1cc2c(=O)n(Cc3ccco3)c(SCC(=O)NCC3CCCO3)nc2s1 (stereo not given) | 7% | 3% | 27% | 0% | -32% | -4%
COc1ccc(CNC(=O)CCc2cn(C)c3ccccc23)cc1 | x | x | x | 4% | -3% | 3%
Cc1cccc(CN2CCC(CNC(=O)c3c(C)oc4ncnc(N5CCCCC5)c34)CC2)c1 | x | x | x | 0% | 8% | 21%
CCOC(=O)c1ccc(CN(Cc2ccc(F)cc2)S(=O)(=O)c2cc(C(=O)Nc3ccccc3CC)ccc2F)cc1 | x | x | x | 3% | 5% | 7%
COC(=O)/C=c1/sc2nc3ccccc3n2c1=O | -22% | 1% | -34% | u | 8% | 45µM*
Cc1ccsc1CN(Cc1ccco1)c1cnc(S(C)(=O)=O)nc1C(=O)Nc1ccc(Cl)cc1 | x | x | x | 2% | -12% | 13%
COc1ccc(N2CCN(c3ccc(NC(=O)/C=C\C(=O)O)cc3)CC2)cc1 | -10% | -10% | -14% | 7% | -2% | u
CN(C(=S)NC(=O)c1ccc(Cl)cc1)C1CCCCC1 | 10% | -3% | -34% | -17% | 79µM* | u
CCOc1ccc(CNC(=O)CSc2c3c(nc4cc(Cl)ccc24)CCCC3)cc1 | x | x | x | 0% | 19% | 4%
COc1cc(/C=C2\CCCc3c2nc2ccccc2c3C(=O)O)cc(OC)c1O | -4% | 1% | -17% | u | 20µM* | -8%
O=C(NN=Cc1c(O)ccc2ccccc12)c1ccncc1 | 2% | x | x | -1% | x | x
CCOc1ccc(NC(=O)c2ccc3c(=O)n4nc(Nc5ccccc5C)sc4nc3c2)cc1 | x | x | x | -10% | 5% | 23%
COc1cccc(-n2c(-c3ccc(Cl)cc3)cc3c2CC(C)(C)CC3=O)c1 | x | x | x | -3% | -3% | 13%
COc1ccc(Nc2cnn(-c3nc4ccccc4s3)c(=O)c2Cl)cc1 | u | -76% | -12% | 7% | 1.3µM* | -14%
CCOC(=O)N1CCN(Cc2nc3cc(NC(=O)c4ccco4)ccc3n2C)CC1 | 6% | -1% | 22% | 0% | 50µM* | -4%
O=C(CCN1CCOCC1)c1ccc2c(c1)OCCO2 | 13µM* | -115% | -13% | 6% | 1.6µM* | u
CCc1ccc(S(=O)(=O)c2cn(CC(=O)Nc3ccc(C)cc3)c3ccccc3c2=O)cc1 | x | x | x | -7% | -2% | 8%
